HCV NS3h FP – hepatitis C NS3 helicase inhibition, primary screen; NS3h Cy5-dT15 DNA binding, fluorescence polarization; inhibition, % at 100 µM; hit rate 1.6% among 16,000; AID 687043;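 active = inhibition above the average over every tested compound plus 3 SD, cut at about 40% in these data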
Cy5 interf NS3h – Cy5 fluorescence interference, HCV helicase counter-screen. Cy5-dT15 DNA with NS3h; actives lie on both sides; signal over control mean, under 1 quenches. fluorescence interference ratio at 100 µM. hit rate 6% among 16,000;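 active = compound fluorescence over control fluorescence at most 0.8, a quencher, or at least a set upper limit, an enhancer; inactive = ratio between 0.8 and the set upper limit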
Hits are given with their value; 0 = inactive. Rows were chosen to be rich in hits. Some 6.9% of all compounds tested hit in one or more screens of this group.

SMILES | HCV NS3h FP | Cy5 interf NS3h
CCOC(=O)c1sc(NC(=O)c2nn3c(c2Cl)NC(c2cccs2)CC3C(F)(F)F)c(C(=O)OCC)c1C (stereo not given) | 0 | 0
CCCC(=O)c1ccc(N2CCN(C(=O)CCC)CC2)c(F)c1 | 0 | 0.751
CCOC(=O)C1=C(O)/C(=C/c2ccc(O)cc2)SC1=Nc1cccc(Cl)c1 | 62.6 | 0
Cc1ccc(NC(=S)NC(=O)c2ccco2)c(C)c1 | 0 | 0
Cc1ccc(C(=O)N/C(=C/c2cccnc2)c2nc3ccccc3[nH]2)cc1 | 0 | 0.797
COc1ccc(NCCC(=O)c2ccc(Cl)c(Cl)c2)cc1 | 0 | 0
Cc1cc(Cl)ccc1OCC(=O)Nc1cc(Cl)cc(Cl)c1 | 0 | 0
O=C1CCCCCC1CN1CCCCC1 (stereo not given) | 0 | 0
CN(C)c1ccc(/C=C/C(=O)/C=C/c2ccc(N(C)C)cc2)cc1 | 0 | 0
NC1=NC(=O)/C(=C/c2cccc(Oc3ccccc3)c2)S1 | 0 | 0
Cc1ccc(NC(=O)/C(=C/c2ccccc2)c2ccccc2)cc1C | 0 | 0.654
CCOC(=O)c1ccc(NC(=O)c2ccc(S(=O)(=O)N(C)C)cc2)cc1 | 0 | 0
COc1ccc(-c2noc(COc3cccc(C)c3)n2)cc1OC | 0 | 0
O=C(NCC1CCCO1)c1nc2nc(-c3ccccc3)cc(C(F)(F)F)n2n1 (stereo not given) | 0 | 0
CC1=[N+]([O-])C(C)(C)C(c2ccc(C)cc2)=[N+]1[O-] | 0 | 0
NC(=O)c1ccc[n+](CC(=O)c2cc3ccccc3oc2=O)c1 | 0 | 0.603
CCCC(=O)NC(Oc1ccc(/C=C2\SC(=S)N(CCCOC)C2=O)cc1)C(Cl)(Cl)Cl (stereo not given) | 0 | 0
CC12CC3(C)CC(C)(C1)CC(C(=O)NN)(C2)C3 | 0 | 0
Cc1cccc(OCCNc2cc(Cl)ccc2[N+](=O)[O-])c1 | 0 | 0
O=C(Cc1ccccc1)Nc1ccc2oc(-c3ccc(Cl)cc3Cl)nc2c1 | 0 | 1.25
CCOC(=O)C1=C(O)/C(=C/c2ccc(Cl)cc2)SC1=Nc1ccc(C)cc1 | 0 | 0
COc1ccc(C2CC(C(F)(F)F)n3ncc(C(=O)Nc4cccc(C(C)O)c4)c3N2)cc1OC (stereo not given) | 0 | 0.7
Cc1ccccc1NCn1c(=S)oc2ccccc21 | 0 | 0.65
CCN(CC)c1ccc(C(=O)Nc2nccs2)cc1 | 0 | 0
CCN(CC)/C(=N\OCc1ccc(Cl)cc1Cl)c1nonc1N | 0 | 0.67
SMILES | HCV NS3h FP | Cy5 interf NS3h
O=C(c1ccc(S(=O)(=O)N2CCCC2)cc1)N1CCN(c2ccccc2)CC1 | 0 | 0
CCC1CCCCN1C(=O)c1cnn2c(C(F)(F)F)cc(-c3ccc(C)cc3)nc12 (stereo not given) | 0 | 0
O=C1c2ccccc2NC(c2ccc(-c3ccccc3[N+](=O)[O-])o2)N1c1ccccc1 (stereo not given) | 0 | 0
O=C(NC(=S)Nc1ccc2oc(-c3cccc4c(Br)cccc34)nc2c1)c1ccco1 | 0 | 0
O=c1oc(-c2ccc(Cl)cc2Cl)nc2ccccc12 | 0 | 0
CC1CCN(Cc2c(O)ccc3ccccc23)CC1 | 0 | 0
COCCOC(=O)c1c(C)oc2ccc(OC(=O)c3sc4ccccc4c3Cl)cc12 | 0 | 0
O=C(NCCN1CCOCC1)c1cnn2c1NC(c1ccco1)CC2C(F)(F)F (stereo not given) | 0 | 0
COc1cc(CC(=O)O)c([N+](=O)[O-])cc1OC | 0 | 0.65
CC1CCN(S(=O)(=O)c2ccc(NC(=O)c3ccc([N+](=O)[O-])cc3)cc2)CC1 | 0 | 0
COc1ccc(Cl)cc1N(CC(=O)NCC(C)C)S(=O)(=O)c1ccc(C)c([N+](=O)[O-])c1 | 0 | 0.71
CC(C)C(=O)Nc1ccc2oc(-c3ccc(Cl)cc3)nc2c1 | 0 | 0.503
O=C1NC(=S)N(c2ccccc2)C(=O)/C1=C/c1ccc(Br)cc1 | 0 | 0
CC1CCN(S(=O)(=O)c2ccc(NC(=O)c3ccc(-c4ccccc4)cc3)cc2)CC1 | 0 | 1.4
COc1ccc(NC(=O)c2cnn3c2NC(c2ccco2)CC3C(F)(F)F)c(OC)c1 (stereo not given) | 0 | 0
Cc1ccc(C(=O)O/N=C(/N)c2cccnc2)cc1[N+](=O)[O-] | 0 | 0.66
O=C1C(=O)N(c2ccccc2Br)C(=O)N1c1cccc(Cl)c1 | 0 | 0.7
COC(=O)C1=C(C)N=C2SCCC(=O)N2C1c1ccc(F)cc1 (stereo not given) | 0 | 0
Cc1ccc(-n2nc3cc(C)c(NC(=O)c4ccccc4I)cc3n2)cc1 | 0 | 0
COc1cc(-c2cc(C(F)(F)F)n3ncc(C(=O)NCc4cccnc4)c3n2)cc(OC)c1OC | 0 | 0
O=C(Oc1ccc(Oc2ccccc2)cc1)c1ccc(Br)o1 | 0 | 1.22
O=C1NC(=O)C(=Cc2ccccc2OCc2ccccc2F)C(=O)N1 | 0 | 0
O=C(c1cc(N2CCOCC2)c(F)cc1[N+](=O)[O-])N1CCOCC1 | 0 | 0.684
COc1ccc(OCC(=O)Nc2cccc(C(C)=O)c2)cc1 | 0 | 0
Cc1cc([N+](=O)[O-])ccc1NC(=O)/C=C/c1ccccc1Cl | 0 | 0
SMILES | HCV NS3h FP | Cy5 interf NS3h
O=C(Nc1cc(C(F)(F)F)ccc1Cl)C(c1ccccc1)c1ccccc1 | 0 | 0.771
O=C(Nc1nc2ccccc2n1Cc1ccccc1Cl)c1ccc(Cl)cc1 | 0 | 0
CC(C)CNC(=O)CN(c1ccccc1)S(=O)(=O)c1ccccc1[N+](=O)[O-] | 0 | 0.689
CCOC(=O)CC1=Nn2c(nnc2-c2ccc(Cl)cc2)SC1 | 0 | 0
Cc1ccc(S(=O)(=O)N=C(N)Nc2nc(C)c3ccccc3n2)cc1 | 0 | 0
COC(=O)c1ccccc1N1C(=O)c2ccc(C(=O)O)cc2C1=O | 0 | 0
C/C(=N/N=C1\NC(=O)C(CC(=O)Nc2ccc([N+](=O)[O-])cc2)S1)c1ccc(F)cc1 (stereo not given) | 0 | 0
COCCNC(=O)Nc1ccc2nccnc2c1 | 0 | 0
Cn1c(=O)c(-c2nc3ccccc3[nH]2)c(O)c2ccccc21 | 0 | 0
O=[N+]([O-])c1ccc(Cl)cc1NCCc1ccccc1 | 0 | 0.788
CC1CCN(c2cc(N3CCN(C(=O)c4cccc(F)c4)CC3)c([N+](=O)[O-])cc2F)CC1 | 0 | 0
O=C1c2ccccc2C(=O)N1CCc1nc2ccccc2c(=O)n1-c1nccs1 | 0 | 0.59
COc1ccc(NCC2OCc3ccccc3CO2)cc1 | 0 | 0
CCOc1ccc(C(=O)Nc2ccc(O)c(-c3nc4ccccc4s3)c2)cc1Cl | 0 | 0
COc1ccc(NC(=O)c2cnn3c2NC(c2ccccc2)CC3C(F)(F)F)cc1OC (stereo not given) | 0 | 0.73
O=C(Nc1ccccc1C(=O)Nc1ccccn1)c1ccco1 | 42.4 | 0
COc1ccc(C2CC(C(F)(F)F)n3ncc(C(=O)N4CCN(Cc5ccccc5)CC4)c3N2)cc1OC (stereo not given) | 0 | 0.61
COc1cc(/C=C/c2[nH]c(=O)[nH]c(=O)c2[N+](=O)[O-])ccc1O | 0 | 0
Cc1cc(C)c(/C=N\n2cnnc2)cc1C | 0 | 0
CC1=C(C(=O)c2ccccc2)C(c2ccc(F)cc2)NC(=O)N1 (stereo not given) | 0 | 0
Cc1ccc(NC(=O)c2ccc(-c3ccc(Cl)cc3Cl)o2)c([N+](=O)[O-])c1 | 0 | 0
COc1cc(C(=O)N2CCN(c3cccc(Cl)c3)CC2)c([N+](=O)[O-])cc1OC | 0 | 0.673
Cc1ccc(C)c(OCCCCN2CCCC2)c1C | 0 | 0.72
O=[N+]([O-])c1cccc(S(=O)(=O)Nc2ccc(O)c(Cl)c2)c1 | 0 | 0
Nc1ccc(Oc2ccc(N)c(N)c2)cc1 | 0 | 0.19
Cc1ccccc1NC(=O)c1ccc(-c2ccccc2)cc1 | 0 | 0
Cc1ccc(C(O)=C2C(=O)C(=O)N(c3nccs3)C2c2cccs2)cc1 (stereo not given) | 0 | 0
O=C(/C=C/c1ccco1)Nc1ccc(Br)cn1 | 0 | 0
